Rows were chosen to be rich in hits. Some 8.9% of all compounds tested hit in one or more screens of this group.
IMPase inh: cell-permeable inhibitors of inositol monophosphatase (IMPase); CHO-M1 cells, IP1 accumulation, HTRF TR-FRET ratio; inhibition (IP1 accumulation), % at 46.1 µM; P97697; AID 901; 120,000 tested, under 10 active; active = well fitted curve in the direction sought with a large enough effect in the signal ratio, not every such curve was filed as active; inconclusive = small, poorly fitted or top-dose-only effect, or a change in a side signal; inactive = no such curve, though single readings can be large or run the other way; the % refers to the signal ratio;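 note: cells stimulated with carbachol in lithium chloride buffer; plate controls were DMSO basal wells for no effect and reference inhibitor wells for full effect; higher means more IMPase inhibition seen as more IP1 and lower FRET ratio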
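CHO-M1 cells (CHO stably expressing M1 receptor), compound up to 46 uM final, stimulated with carbachol (50 uM as added) in buffer with 50mM LiCl, pH 7.4, 30 min at 37C. Cytosolic IP1 read by TR-FRET; AC50 from Hill fits.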
NPSR antagonist: neuropeptide S receptor (human) antagonism, cAMP. Q6W5P4. CHO-NPSR cells, cAMP TR-FRET, antagonist mode. Potency, µM (doses to about 38.3 µM), without a hit: at the top dose activity change, negative = inhibition, actives largely listed as inhibitors. actives 1% (n = 220,000); note: potency is the fitted concentration of half-maximal effect; nearly all actives have a fitted effect of over 50% in size
ALOX12 inhib: inhibitors of human 12-lipoxygenase (ALOX12) | purified 12-hLO, xylenol orange hydroperoxide absorbance | actives 0.12% (n = 150,000) | Potency, µM (top dose mostly 57.1 µM), for inactives: top-dose activity change, negative = inhibition, hits mostly inhibitors; note: potency is the fitted concentration of half-maximal effect; nearly all actives have a fitted effect of over 55% in size
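150 nM 12hLO, 25 mM Hepes pH 7.0 + 0.01% Triton X-100; cpd preinc 15 min RT; 40 uM arachidonic acid, 30 min RT; Fe-XO 30 min; A573/A405 ratio as read-out.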
ALDH1A1 block: ALDH1A1 (human) enzyme inhibition | Purified ALDH1A1, NADH fluorescence, propionaldehyde substrate | AID 1030 | Potency, µM (highest dose often 75.3 µM), for inactives: at the top dose activity, negative = inhibition, actives largely listed as inhibitors | actives 7.3% (n = 220,000); active = well fitted inhibition curve with a large enough effect, not every such curve was filed as active; inconclusive = small, poorly fitted or top-dose-only effect, or another doubt; inactive = no such curve, though single readings can be large or run the other way;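 note: potency is the fitted concentration of half-maximal effect; plate controls were no enzyme wells and a reference inhibitor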
HPGD inh: HPGD (human) dehydrogenase inhibition | P15428 | purified HPGD, NADH fluorescence kinetic, PGE2 substrate | Potency, µM, for the others: at the highest dose activity change, negative = inhibition, most hits filed as inhibitors | actives 4.3% (n = 150,000) | AID 894; active = well fitted inhibition curve with a large enough effect, not every such curve was filed as active; inconclusive = small, poorly fitted or top-dose-only effect, or another doubt; inactive = no such curve, though single readings can be large or run the other way; note: potency is the fitted concentration of half-maximal effect
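20 nM HPGD preincubated 15 min at room temperature with compound in 50 mM Tris-HCl pH 8, 0.01% Tween 20. Started with 1 mM NAD+ and 30 uM prostaglandin E2; NADH fluorescence (360/450 nm) read 5 times over 30-s intervals, last minus first.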
IMPase Li inh: membrane-permeable IMPase blocker, potentiated with lithium; Potency, µM (top dose mostly 59.4 µM), without a hit: top-dose activity, negative = IMPase inhibition, usual class: inhibitors; CHO-M1 cells, IP1 TR-FRET (IP-One), carbachol + lithium; actives 0.35% (n = 210,000); AID 1457;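 note: IP1 builds up when IMPase is blocked and the TR-FRET signal falls; potency is the fitted concentration of half-maximal effect; plate controls were basal vehicle for no effect and high inhibitor control for full effect; nearly all actives have a fitted effect of over 50% in size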
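CHO-M1, 2000 cells/well, 16–30 h culture; cpd + low Li+, 30 min 37C; lysis with d2-IP1/Eu-anti-IP1 Ab, 10 min RT; TR-FRET 665/620 ratio and 620 channel; AC50 via Hill.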
Active calls of the source: *; [ ] = another dose, or the depositor's remark. Unless noted, calls come from the whole dose curve; as a rule, active = well fitted curve in the direction sought with a large enough effect; inconclusive = small, poorly fitted or top-dose-only effect, or another doubt; inactive = no such curve, though single readings can be large; an effect the other way counts as inactive or inconclusive. Unless noted, % is set by controls: 0 for no effect and ±100 for the full control effect.

Cc1ccc(Nc2nc(C)cc(C)n2)c(Br)c1 was read as IMPase inh 2, NPSR antagonist 0%[46.1 µM], ALOX12 inhib -8%, ALDH1A1 block -5%, HPGD inh -8% and IMPase Li inh -7%[38.3 µM].
For CCCCN1/C(=C/c2ccc3ccccc3[n+]2CC)Sc2ccccc21 the results were NPSR antagonist -51%, ALDH1A1 block inconclusive and IMPase Li inh -1%.
For CCCCCCC(=O)OCC(=O)c1ccc2c(c1)NC(=O)CO2 the results were NPSR antagonist 0%, ALDH1A1 block 3.5µM* and IMPase Li inh 0%.
Screening CCOC(=O)CN1C(=O)N[C@@H](c2ccccc2)[C@@H](C(=O)OC)[C@H]1C returned ALOX12 inhib 1%[11.4 µM], ALDH1A1 block 14%[13.5 µM], HPGD inh -4% and IMPase Li inh 7%.
For COc1ccc(NC(=O)C(c2ccc(OC)cc2)N(C)C(=O)CNC(C)=O)cc1 (stereo unspecified) the results were IMPase inh 11, NPSR antagonist -3%[46.1 µM], ALOX12 inhib 14%, ALDH1A1 block 12%, HPGD inh -8% and IMPase Li inh -4%[38.3 µM].
For CN1CCN(C(=O)c2ccc3c(c2)NC(=O)C(C)(C)O3)CC1 the results were IMPase inh inconclusive, NPSR antagonist -13%[46.1 µM], ALOX12 inhib -3%, ALDH1A1 block -4%, HPGD inh 8.9µM* and IMPase Li inh -23%[38.3 µM].
Oc1ccccc1/C=N/N1CCCCC1 was read as NPSR antagonist 12%, ALDH1A1 block 2% and IMPase Li inh 3%.
Screening C=CCSC1=C(C#N)C(c2ccccc2Cl)C(C(=O)c2cccs2)C(O)(C(F)(F)F)N1 (stereo unspecified) returned NPSR antagonist -40%, ALOX12 inhib -12%, ALDH1A1 block 14µM*, HPGD inh -9% and IMPase Li inh 17%.
Screening CCOC(=O)C1CCCN(CCC(=O)Nc2cccc(F)c2)C1 (stereo unspecified) returned IMPase inh 9, NPSR antagonist -11%[46.1 µM], ALOX12 inhib -3%, ALDH1A1 block 12%, HPGD inh -11% and IMPase Li inh 13%[38.3 µM].
COc1cc(/C=C2\SC(=Nc3c(C)n(C)n(-c4ccccc4)c3=O)NC2=O)ccc1O was read as NPSR antagonist -30%, ALOX12 inhib 0%, ALDH1A1 block -5%, HPGD inh 14µM* and IMPase Li inh -4%.
`COc1cccc(C(CC(=O)NCc2ccco2)NS(=O)(=O)c2ccc(C)cc2)c1OC` (stereo unspecified) gave IMPase inh -18, NPSR antagonist 5%[46.1 µM], ALOX12 inhib 5%, ALDH1A1 block 20µM*, HPGD inh -9% and IMPase Li inh 10%.
For O=c1cc(O)nc(-c2ccccc2)s1 the results were NPSR antagonist 21%, ALDH1A1 block 0.79µM* and IMPase Li inh -1%.
`COCCCNC(=O)Cn1cc2c(n1)CCC(C)C2` (stereo unspecified) gave IMPase inh 2, NPSR antagonist 7%[46.1 µM], ALOX12 inhib -8%, ALDH1A1 block 3%, HPGD inh -7% and IMPase Li inh 9%[38.3 µM].
Screening NC1=NC(=O)C2(COC(c3cccc([N+](=O)[O-])c3)OC2)S1 (stereo unspecified) returned NPSR antagonist -6%, ALDH1A1 block inconclusive and IMPase Li inh 5%.
`Cc1cc(C)c(OCC(=O)Nc2cccc(O)c2)cc1C` gave IMPase inh -15, NPSR antagonist inconclusive, ALOX12 inhib -5%, ALDH1A1 block 7%, HPGD inh -11% and IMPase Li inh 11%[38.3 µM].
Screening CCc1ccc(S(=O)(=O)/N=C2/C=C(Sc3ncn[nH]3)C(=O)c3ccccc32)cc1 returned NPSR antagonist 10µM*, ALOX12 inhib inconclusive, ALDH1A1 block 5µM*, HPGD inh 1.6µM* and IMPase Li inh 33%.
Screening COc1ccc(Cl)cc1NC(=O)CN(c1ccccc1)S(=O)(=O)N(C)C returned IMPase inh 22, NPSR antagonist inconclusive, ALOX12 inhib -7%, ALDH1A1 block inconclusive, HPGD inh -9% and IMPase Li inh -8%[38.3 µM].
